Among the data in publication PMC7862700, “An all-to-all approach to the identification of sequence-specific readers for epigenetic DNA modifications on cytosine” are binding signal values, retold here.

Common to all, as to assay: DAPPL (digital affinity profiling via proximity ligation, sequencing); 10 mM Tris-HCl pH 7.5, 50 mM NaCl, 1 mM DTT, 4% glycerol, room temperature, 30 min; GST-TFs on glutathione beads, 16-mer random dsDNA library, 0.1% formaldehyde crosslink after washing; high values mean tight binding
Conditions in all cases: protein: recombinant; tags: N-terminal GST; dsDNA, one strand shown

One experiment has as its target T1, ERF (Homo sapiens, UniProt P50548 1-548).
T1 sequence: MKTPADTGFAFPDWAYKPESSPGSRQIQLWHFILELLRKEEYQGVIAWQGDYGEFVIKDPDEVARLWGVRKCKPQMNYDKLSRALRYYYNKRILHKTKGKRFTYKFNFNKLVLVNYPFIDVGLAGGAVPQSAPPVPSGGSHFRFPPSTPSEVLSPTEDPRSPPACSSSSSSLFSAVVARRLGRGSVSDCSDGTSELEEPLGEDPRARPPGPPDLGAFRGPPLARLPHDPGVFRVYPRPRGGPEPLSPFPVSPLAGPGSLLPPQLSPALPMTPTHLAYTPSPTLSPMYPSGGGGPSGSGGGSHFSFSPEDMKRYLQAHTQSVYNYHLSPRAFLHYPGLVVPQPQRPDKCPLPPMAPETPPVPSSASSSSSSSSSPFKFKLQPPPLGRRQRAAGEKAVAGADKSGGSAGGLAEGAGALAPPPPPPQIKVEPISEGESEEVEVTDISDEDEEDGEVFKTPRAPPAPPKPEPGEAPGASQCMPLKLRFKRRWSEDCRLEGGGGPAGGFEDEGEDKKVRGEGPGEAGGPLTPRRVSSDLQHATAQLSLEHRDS
In short, it runs like this:
(§1)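 In yeast, human transcription factors were expressed with a GST fusion, then pulled down on glutathione beads and given DNA barcodes. Pooled with a tag-only sample, they were exposed to 200 nmole of a 16-mer random double-stranded DNA library (Tris/NaCl/DTT/glycerol buffer, room temperature, 30 min), washed, crosslinked with 0.1% formaldehyde, proximity-ligated using BsaI/T4 ligase for 1 h at 37 °C, PCR-amplified and read on an Illumina NextSeq500. Each hexamer's frequency of reads for a factor, divided by the matching frequency for the tag-only sample, gives the binding signal.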

Another experiment deals with T2, ETV3L (Homo sapiens, UniProt Q6ZN32 1-361).
T2 sequence: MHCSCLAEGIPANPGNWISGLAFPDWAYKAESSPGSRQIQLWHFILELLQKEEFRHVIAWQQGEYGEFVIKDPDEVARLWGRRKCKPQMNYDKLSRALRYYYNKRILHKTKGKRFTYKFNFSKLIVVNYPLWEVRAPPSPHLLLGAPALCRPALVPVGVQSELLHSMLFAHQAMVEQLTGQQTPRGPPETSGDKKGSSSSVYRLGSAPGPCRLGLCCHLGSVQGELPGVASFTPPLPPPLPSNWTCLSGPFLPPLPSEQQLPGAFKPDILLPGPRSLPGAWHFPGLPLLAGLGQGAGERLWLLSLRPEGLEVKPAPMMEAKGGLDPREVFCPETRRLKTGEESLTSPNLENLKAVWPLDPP
In short, it runs like this: as §1

The next experiment addresses T3, ETS2 (Homo sapiens, UniProt P15036 1-469).
T3 sequence: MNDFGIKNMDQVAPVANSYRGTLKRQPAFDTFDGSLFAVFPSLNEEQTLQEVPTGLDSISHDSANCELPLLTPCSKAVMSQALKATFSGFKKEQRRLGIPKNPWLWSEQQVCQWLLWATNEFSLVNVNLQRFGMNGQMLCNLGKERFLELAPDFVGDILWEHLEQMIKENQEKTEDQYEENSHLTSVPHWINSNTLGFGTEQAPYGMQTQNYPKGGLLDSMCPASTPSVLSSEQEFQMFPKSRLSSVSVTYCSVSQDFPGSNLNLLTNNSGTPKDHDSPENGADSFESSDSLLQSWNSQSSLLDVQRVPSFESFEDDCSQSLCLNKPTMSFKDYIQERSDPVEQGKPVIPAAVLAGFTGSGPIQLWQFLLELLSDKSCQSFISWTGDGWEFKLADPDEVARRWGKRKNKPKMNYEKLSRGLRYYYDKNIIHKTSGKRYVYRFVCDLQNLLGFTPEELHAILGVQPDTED
In short, it runs like this: as §1

Another experiment deals with T4, SPDEF (Homo sapiens, UniProt O95238 1-335).
T4 sequence: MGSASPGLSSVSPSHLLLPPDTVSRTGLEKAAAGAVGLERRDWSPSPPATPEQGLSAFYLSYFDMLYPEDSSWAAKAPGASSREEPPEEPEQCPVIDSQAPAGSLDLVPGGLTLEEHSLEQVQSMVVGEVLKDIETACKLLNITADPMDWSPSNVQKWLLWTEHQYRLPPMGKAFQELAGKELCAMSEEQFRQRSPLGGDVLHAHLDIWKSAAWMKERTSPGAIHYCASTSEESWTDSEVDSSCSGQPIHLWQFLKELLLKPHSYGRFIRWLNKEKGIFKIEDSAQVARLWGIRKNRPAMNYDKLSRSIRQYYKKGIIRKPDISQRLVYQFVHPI
In outline:
as §1

Another experiment addresses T5, ETV7 (Homo sapiens, UniProt Q9Y603 1-341).
T5 sequence: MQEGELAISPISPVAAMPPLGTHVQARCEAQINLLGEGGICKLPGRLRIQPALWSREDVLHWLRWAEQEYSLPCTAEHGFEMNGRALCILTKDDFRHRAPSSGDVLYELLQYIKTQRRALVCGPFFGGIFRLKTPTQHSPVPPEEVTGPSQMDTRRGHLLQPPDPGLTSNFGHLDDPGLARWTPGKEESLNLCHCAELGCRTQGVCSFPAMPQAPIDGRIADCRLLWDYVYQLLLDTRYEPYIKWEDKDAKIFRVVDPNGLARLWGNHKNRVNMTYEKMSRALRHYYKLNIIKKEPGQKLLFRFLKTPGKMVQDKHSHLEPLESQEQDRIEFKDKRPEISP
In short, it runs like this:
as §1

The next experiment addresses T6, ELF5 (Homo sapiens, UniProt Q9UKW6-2 1-255).
T6 sequence: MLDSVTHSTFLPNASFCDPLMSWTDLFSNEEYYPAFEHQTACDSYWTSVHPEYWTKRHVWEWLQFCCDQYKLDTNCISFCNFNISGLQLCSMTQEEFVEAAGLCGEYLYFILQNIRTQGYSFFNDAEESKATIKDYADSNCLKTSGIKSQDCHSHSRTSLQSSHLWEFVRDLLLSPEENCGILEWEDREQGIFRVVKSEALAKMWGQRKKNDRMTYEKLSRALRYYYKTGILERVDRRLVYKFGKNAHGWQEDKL
In outline: as §1

In the next experiment the target is T7, ETV3 (Homo sapiens, UniProt P41162-2 1-143).
T7 sequence: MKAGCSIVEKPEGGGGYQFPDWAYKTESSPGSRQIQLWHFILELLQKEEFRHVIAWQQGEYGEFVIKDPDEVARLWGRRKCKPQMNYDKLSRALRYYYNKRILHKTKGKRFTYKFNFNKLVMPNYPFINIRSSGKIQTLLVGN
In outline: as §1

The target in a further experiment is ETV6 (Homo sapiens, UniProt P41212 1-452). In short, it runs like this: as §1
Chain of ETV6 (P41212 whole entry): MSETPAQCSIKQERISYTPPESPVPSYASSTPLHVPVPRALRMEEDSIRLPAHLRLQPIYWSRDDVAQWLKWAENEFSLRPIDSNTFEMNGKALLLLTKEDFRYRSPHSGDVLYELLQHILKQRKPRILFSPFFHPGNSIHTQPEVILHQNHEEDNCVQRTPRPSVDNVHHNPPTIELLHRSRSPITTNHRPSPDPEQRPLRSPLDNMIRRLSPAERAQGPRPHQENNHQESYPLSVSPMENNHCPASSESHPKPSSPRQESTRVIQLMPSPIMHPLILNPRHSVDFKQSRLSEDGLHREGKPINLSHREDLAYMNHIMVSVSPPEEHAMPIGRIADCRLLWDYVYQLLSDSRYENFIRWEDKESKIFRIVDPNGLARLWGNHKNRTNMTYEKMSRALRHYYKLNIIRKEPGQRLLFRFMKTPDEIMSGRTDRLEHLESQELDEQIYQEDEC

With GTGACC, the binding signal is 1.24 fold enrichment (6-mer frequency, TF over GST control) with ERF; 1.26 fold enrichment (6-mer frequency, TF over GST control) with ETV3L; 1.25 fold enrichment (6-mer frequency, TF over GST control) with ETS2; 1.32 fold enrichment (6-mer frequency, TF over GST control) with SPDEF; 1.3 fold enrichment (6-mer frequency, TF over GST control) with ETV7; 1.25 fold enrichment (6-mer frequency, TF over GST control) with ELF5. Further, the binding signal is 1.38 fold enrichment (6-mer frequency, TF over GST control) in the experiment with ETV3 and 1.1 fold enrichment (6-mer frequency, TF over GST control) with ETV6.

Turning to GTCCAT, the binding signal in the experiment with ERF is 1.08 fold enrichment (6-mer frequency, TF over GST control); with ETV3L it was 1.24 fold enrichment (6-mer frequency, TF over GST control); in the experiment with ETS2, 1.04 fold enrichment (6-mer frequency, TF over GST control); with SPDEF it was 1.02 fold enrichment (6-mer frequency, TF over GST control); with ETV7, 1.14 fold enrichment (6-mer frequency, TF over GST control); in the experiment with ELF5 it was 1.07 fold enrichment (6-mer frequency, TF over GST control). The binding signal with ETV3 was 1.11 fold enrichment (6-mer frequency, TF over GST control); with ETV6, 1.07 fold enrichment (6-mer frequency, TF over GST control).

On to CCCGGA, for which the binding signal is 2.32 fold enrichment (6-mer frequency, TF over GST control) with ERF; 2.8 fold enrichment (6-mer frequency, TF over GST control) with ETV3L; 2.98 fold enrichment (6-mer frequency, TF over GST control) with ETS2; 3.97 fold enrichment (6-mer frequency, TF over GST control) in the experiment with SPDEF; 2.48 fold enrichment (6-mer frequency, TF over GST control) with ETV7; 3.77 fold enrichment (6-mer frequency, TF over GST control) with ELF5. Besides, the binding signal with ETV3 is 3.23 fold enrichment (6-mer frequency, TF over GST control); with ETV6, 2.89 fold enrichment (6-mer frequency, TF over GST control).

Consider CGATAT, for which the binding signal is 1.1 fold enrichment (6-mer frequency, TF over GST control) with ERF; 1.14 fold enrichment (6-mer frequency, TF over GST control) with ETV3L; 1.12 fold enrichment (6-mer frequency, TF over GST control) in the experiment with ETS2; 1.06 fold enrichment (6-mer frequency, TF over GST control) with SPDEF; 1.11 fold enrichment (6-mer frequency, TF over GST control) with ETV7; 1.06 fold enrichment (6-mer frequency, TF over GST control) in the experiment with ELF5. In addition, the binding signal with ETV3 is 1.03 fold enrichment (6-mer frequency, TF over GST control); with ETV6, 1.06 fold enrichment (6-mer frequency, TF over GST control).

As for CCCACA, the binding signal in the experiment with ERF was 1.12 fold enrichment (6-mer frequency, TF over GST control); in the experiment with ETV3L, 1.1 fold enrichment (6-mer frequency, TF over GST control); with ETS2 it was 1.13 fold enrichment (6-mer frequency, TF over GST control); with SPDEF it was 1.22 fold enrichment (6-mer frequency, TF over GST control); with ETV7, 1.05 fold enrichment (6-mer frequency, TF over GST control); in the experiment with ELF5, 1.13 fold enrichment (6-mer frequency, TF over GST control). Besides, the binding signal is 1.1 fold enrichment (6-mer frequency, TF over GST control) with ETV3 and 1.14 fold enrichment (6-mer frequency, TF over GST control) with ETV6.

For the sequence GTCTTA, the binding signal in the experiment with ERF is 1.12 fold enrichment (6-mer frequency, TF over GST control); in the experiment with ETV3L, 1.21 fold enrichment (6-mer frequency, TF over GST control); with ETS2 it was 1.16 fold enrichment (6-mer frequency, TF over GST control); with SPDEF it was 1.17 fold enrichment (6-mer frequency, TF over GST control); in the experiment with ETV7, 1.21 fold enrichment (6-mer frequency, TF over GST control); with ELF5 it was 1.18 fold enrichment (6-mer frequency, TF over GST control). The binding signal was 1.23 fold enrichment (6-mer frequency, TF over GST control) with ETV3 and 1.11 fold enrichment (6-mer frequency, TF over GST control) in the experiment with ETV6.

Take GCAAAA: the binding signal in the experiment with ERF was 1.14 fold enrichment (6-mer frequency, TF over GST control); with ETV3L it was 1.06 fold enrichment (6-mer frequency, TF over GST control); in the experiment with ETS2, 1.18 fold enrichment (6-mer frequency, TF over GST control); in the experiment with SPDEF, 1 fold enrichment (6-mer frequency, TF over GST control); with ETV7 it was 1.09 fold enrichment (6-mer frequency, TF over GST control); with ELF5 it was 1.06 fold enrichment (6-mer frequency, TF over GST control). Besides, the binding signal with ETV3 is 1.07 fold enrichment (6-mer frequency, TF over GST control); with ETV6, 1.04 fold enrichment (6-mer frequency, TF over GST control).

On to TAACTT, for which the binding signal in the experiment with ERF is 1.32 fold enrichment (6-mer frequency, TF over GST control); with ETV3L it was 1.47 fold enrichment (6-mer frequency, TF over GST control); with ETS2 it was 1.38 fold enrichment (6-mer frequency, TF over GST control); with SPDEF, 1.28 fold enrichment (6-mer frequency, TF over GST control); with ETV7, 1.25 fold enrichment (6-mer frequency, TF over GST control); with ELF5, 1.44 fold enrichment (6-mer frequency, TF over GST control). In addition, the binding signal is 1.41 fold enrichment (6-mer frequency, TF over GST control) with ETV3 and 1.32 fold enrichment (6-mer frequency, TF over GST control) in the experiment with ETV6.
